# Results filed as inconclusive are left out. Calls of active or inactive are those of the source. Calls come from the whole dose curve; as a rule, active = well fitted cell-killing curve with a large enough effect; inconclusive = small, poorly fitted or top-dose-only effect; inactive = flat fitted curve, though single readings scatter.
# Experiment: qHTS of pediatric cancer cell lines to identify multiple opportunities for drug repurposing: Primary screen for RD cells (AID 1347104); note: nearly all actives have a fitted effect of over 55% in size
# Details: RD rhabdomyosarcoma viability, CellTiter-Glo luminescence, 48 h; series mostly up to 46 µM; activity change, negative = cytotoxic: at the top concentration
# From the text: Drug repurposing or repositioning has been offered as a strategy for drug development in oncology programs. This approach has special potential for childhood cancers and other rare or orphan diseases, where the expected return on new drug development has been a disincentive to pharmaceuticals. […] In this project we exploit the poly-pharmacology of drugs to discover new indications via phenotypic screening of a panel of 19 well-characterized cell lines derived from solid tumors seen in children and adolescents. The goal is to identify approved drugs with previously unrecognized anticancer properties that has the potential to reveal new mechanisms and biological processes involved in carcinogenesis or drug resistance. We employed a titration-based paradigm (quantitative high-throughput screening or qHTS), where all compounds were tested at multiple concentrations for their effect on cell viability. Concentration-response curves (CRCs) were derived directly from the primary screen, and both potency and efficacy values were used to identify compounds with robust bioactivity profiles. We screened the NIH Chemical Genomics Center (NCGC) Pharmaceutical Collection (NPC) and Mechanism Interrogation Plate (MIPE) small molecule collections of approved and investigational compounds against these cell lines; and measured metabolically active cells after 48 hours of compound treatment as a proxy for cell viability. […] Assay Submitter: Nathalia J. Martinez, National Center for Advancing Translational Sciences, National Institutes of Health, Rockville, MD, USA; email: natalia.martinez@nih.gov Shen, M et al. Quantitative high-throughput phenotypic screening of pediatric cancer cell lines identifies multiple opportunities for drug repurposing. Oncotarget 2017 Dec 19;9(4):4758-4772. PMID 29435139.
# The cells were obtained from University of North Carolina (UNC), Pediatric Preclinical Testing Program (PPT), and Coriell Institute (CI). qHTS cell viability assay: Cells were assayed in growth media at a density of 500-1,000 cells/well. Five microliters of cells were dispensed into 1,536-well, white, solid-bottom, TC-treated plates (Greiner Bio One) using a multidrop dispenser and incubated at 37 degrees C, 5% CO2, under a humidified atmosphere for 5 hours. Twenty-three nanoliters of compounds and controls (neutral control DMSO or positive control bortezomib at final concentration of 2.3 µM) were subsequently transferred by Kalypsys pintool. For primary screens, the MIPE collection was tested at 11-point dilutions (final concentrations range from 0.78 nM to 46 µM) and the NPC collection at 8-point dilutions (final concentrations range from 0.59 nM to 46 µM). Compounds tested in follow-up screens were assayed at 11-point dilutions. Cells were incubated for 48 hours, followed by addition of 3 µL of CellTiter-Glo (Promega). After a 15 min incubation at room temperature, samples were analyzed for luminescence intensity using a ViewLux High-throughput CCD imager equipped with clear filters.
row,Compound,"activity change, negative = cytotoxic"
1,CC(=O)Oc1cccc(C)c1,17.7% (inactive)
2,C[C@@H](c1ncncc1F)C(O)(Cn1cncn1)c1ccc(F)cc1F (stereo not given in full),6.78% (inactive)
3,CCOC(=O)OC(C)OC(=O)[C@@H]1N2C(=O)[C@@H](NC(=O)[C@H](N)c3ccccc3)[C@H]2SC1(C)C (stereo not given in full),14.7% (inactive)
4,Cc1ccc(S(=O)(=O)NC(=O)NC2CCCCC2)cc1,5.43% (inactive)
5,O=c1[nH]c(=O)c2ccccc2o1,9.1% (inactive)
6,CC(CN(C)C)C(C)(O)Cc1ccc(Cl)cc1 (stereo not given),0.707% (inactive)
7,CC(=O)Nc1ccc(C(=O)O)cc1,17.8% (inactive)
8,Nc1ccc(S(=O)(=O)c2ccc(N)cc2)cc1,8.62% (inactive)
9,CC(=O)N[C@H]1[C@H]([C@H](O)[C@H](O)CO)OC(C(=O)O)=C[C@@H]1N=C(N)N,-1.62% (inactive)
10,CCCCCC(N)=O,16.8% (inactive)
11,Cc1ccccc1N=Nc1ccc(N=Nc2c(O)ccc3ccccc23)c(C)c1,6.77% (inactive)
12,CCOc1ccccc1O[C@H](c1ccccc1)[C@H]1CNCCO1,7.49% (inactive)
13,COC(=O)c1cccnc1,9.77% (inactive)
14,NCc1ccc(S(N)(=O)=O)cc1,1.58% (inactive)
15,Cc1cc(-n2nc3ccc(Cl)cc3n2)c(O)c(C(C)(C)C)c1,13.8% (inactive)
16,C[N+]1(C)CCCC(OC(=O)C(O)(c2ccccc2)c2ccccc2)C1 (stereo not given),-1.42% (inactive)
17,C/C(=C(\CCO)SS/C(CCO)=C(\C)N(C=O)Cc1cnc(C)nc1N)N(C=O)Cc1cnc(C)nc1N,8.7% (inactive)
18,O=C(O)c1ccccc1OP(=O)(O)O,9.37% (inactive)
19,CC(C)C[C@@H](N)C(=O)O,0.383% [at 16.1 µM] (inactive)
20,CC1(C)S[C@@H]2[C@H](NC(=O)C(C(=O)O)c3ccccc3)C(=O)N2[C@H]1C(=O)O (stereo not given in full),18.4% (inactive)

row,Compound,"activity change, negative = cytotoxic"
1,CCCCCCCCCCCCCCCCCCO,5.13% (inactive)
2,CC(C(=O)O)c1ccc2c(c1)Cc1cccnc1O2 (stereo not given),12.7% (inactive)
3,C/C=C/C(=O)N(CC)c1ccccc1C,9.25% (inactive)
4,COc1ccc(Cc2cnc(N)nc2N)cc1OC,12.8% (inactive)
5,Cn1c(=O)c2c(ncn2CCO)n(C)c1=O,-12.6% (inactive)
6,NNC(=O)CP(=O)(c1ccccc1)c1ccccc1,9.24% (inactive)
7,CC(N)CCCC(C)(C)O (stereo not given),8.44% (inactive)
8,O=C(O)c1ccc[n+]([O-])c1,15% (inactive)
9,Cc1cccc(Nc2ccccc2C(=O)O)c1C,6.32% (inactive)
10,CC[C@]12CCCN3CCc4c(n(c5ccccc45)[C@@](O)(C(=O)OC)C1)[C@@H]32,-0.0962% (inactive)
11,Cc1cc(O)cc(C)c1Cl,15% (inactive)
12,O=C(O)c1ccc(OCCCOc2ccc(C(=O)O)cc2)cc1,11.5% (inactive)
13,COCC(=O)Nc1c(I)c(C(=O)NCC(O)CO)c(I)c(C(=O)N(C)CC(O)CO)c1I (stereo not given),1.9% (inactive)
14,CCCCC1(COC(=O)CCC(=O)O)C(=O)N(c2ccccc2)N(c2ccccc2)C1=O,16% (inactive)
15,CC(=O)N[C@@H](Cc1ccc(O)cc1)C(=O)O,-6.1% (inactive)
16,O=C(NCC(O)CO)c1c(I)c(C(=O)NCC(O)CO)c(I)c(N(CCO)C(=O)CO)c1I (stereo not given),-10.2% (inactive)
17,NC(=O)CCCCC1CCSS1 (stereo not given),10.7% (inactive)
18,O=C1c2cccc(O)c2C(=O)c2c(O)cccc21,-4.51% (inactive)
19,Cc1c(NC(C)C)c(=O)n(-c2ccccc2)n1C,9.85% (inactive)
20,C[C@H]1COc2c(C3(N)CC3)c(F)cc3c(=O)c(C(=O)O)cn1c23,10% (inactive)
